# Reference: PubChem BioAssay (NCATS)
# Records with an inconclusive call do not appear. A call without a number means that no potency is given here. Values without a mark were called inactive. Calls of active or inactive are those of the source. Calls follow the shape of the dose curve; as a rule, active = well fitted curve in the direction sought with a large enough effect; inconclusive = small, poorly fitted or top-dose-only effect, or another doubt; inactive = no such curve, though single readings can be large; an effect the other way counts as inactive or inconclusive. Where a SMILES comes first, the peptide text is derived from it. [ ]: non-standard residue; d: D form. pGlu = O=C1CC[C@@H](C(=O)O)N1; Thz = O=C(O)[C@@H]1CSCN1
# What was measured:
# [1] = test system: Zika virus NS2B-NS3 protease (unlinked complex); assay: Primary screen GU Rhodamine qHTS for Zika virus inhibitors: Unlinked NS2B-NS3 protease assay (AID 1347159); also: nearly all actives have a fitted effect of over 60% in size; also: potency is read from the fitted curve at half-maximal effect
# Outline: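 Noncovalent NS2B hydrophilic domain–NS3 protease domain complex (25 nM) preincubated 15 min at room temperature with compounds (up to 114 microM) in 10 mM Tris-HCl pH 8.0, 0.01% Tween 20; 1.5 microM Rhodamine110 substrate added, fluorescence change over 15 min fitted to Hill equation.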
# [2] = test system: Zika virus NS2B-NS3 protease (linked construct); assay: Primary screen NINDS Rhodamine qHTS for Zika virus inhibitors (AID 1347160); also: nearly all actives have a fitted effect of over 55% in size; also: potency is read from the fitted curve at half-maximal effect
# Outline: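 Purified linked NS2B-NS3 protease (NS2B hydrophilic domain joined to NS3 protease by flexible linker), 25 nM in 10 mM Tris-HCl pH 8.0, 0.01% Tween 20. Compounds titrated, 15 min preincubation at room temperature; 1.5 microM Rhodamine110 substrate, FITC fluorescence change over 15 min.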
# [3] = molecular target: Lysine-specific demethylase 5B (Homo sapiens) (UniProt Q9UGL1); assay: Optimization screen for KDM5B Histone Demethylases FDH coupled qHTS against the LOPAC library (AID 1347166)
# Chain of Lysine-specific demethylase 5B (Homo sapiens) (Q9UGL1 whole entry, looked up): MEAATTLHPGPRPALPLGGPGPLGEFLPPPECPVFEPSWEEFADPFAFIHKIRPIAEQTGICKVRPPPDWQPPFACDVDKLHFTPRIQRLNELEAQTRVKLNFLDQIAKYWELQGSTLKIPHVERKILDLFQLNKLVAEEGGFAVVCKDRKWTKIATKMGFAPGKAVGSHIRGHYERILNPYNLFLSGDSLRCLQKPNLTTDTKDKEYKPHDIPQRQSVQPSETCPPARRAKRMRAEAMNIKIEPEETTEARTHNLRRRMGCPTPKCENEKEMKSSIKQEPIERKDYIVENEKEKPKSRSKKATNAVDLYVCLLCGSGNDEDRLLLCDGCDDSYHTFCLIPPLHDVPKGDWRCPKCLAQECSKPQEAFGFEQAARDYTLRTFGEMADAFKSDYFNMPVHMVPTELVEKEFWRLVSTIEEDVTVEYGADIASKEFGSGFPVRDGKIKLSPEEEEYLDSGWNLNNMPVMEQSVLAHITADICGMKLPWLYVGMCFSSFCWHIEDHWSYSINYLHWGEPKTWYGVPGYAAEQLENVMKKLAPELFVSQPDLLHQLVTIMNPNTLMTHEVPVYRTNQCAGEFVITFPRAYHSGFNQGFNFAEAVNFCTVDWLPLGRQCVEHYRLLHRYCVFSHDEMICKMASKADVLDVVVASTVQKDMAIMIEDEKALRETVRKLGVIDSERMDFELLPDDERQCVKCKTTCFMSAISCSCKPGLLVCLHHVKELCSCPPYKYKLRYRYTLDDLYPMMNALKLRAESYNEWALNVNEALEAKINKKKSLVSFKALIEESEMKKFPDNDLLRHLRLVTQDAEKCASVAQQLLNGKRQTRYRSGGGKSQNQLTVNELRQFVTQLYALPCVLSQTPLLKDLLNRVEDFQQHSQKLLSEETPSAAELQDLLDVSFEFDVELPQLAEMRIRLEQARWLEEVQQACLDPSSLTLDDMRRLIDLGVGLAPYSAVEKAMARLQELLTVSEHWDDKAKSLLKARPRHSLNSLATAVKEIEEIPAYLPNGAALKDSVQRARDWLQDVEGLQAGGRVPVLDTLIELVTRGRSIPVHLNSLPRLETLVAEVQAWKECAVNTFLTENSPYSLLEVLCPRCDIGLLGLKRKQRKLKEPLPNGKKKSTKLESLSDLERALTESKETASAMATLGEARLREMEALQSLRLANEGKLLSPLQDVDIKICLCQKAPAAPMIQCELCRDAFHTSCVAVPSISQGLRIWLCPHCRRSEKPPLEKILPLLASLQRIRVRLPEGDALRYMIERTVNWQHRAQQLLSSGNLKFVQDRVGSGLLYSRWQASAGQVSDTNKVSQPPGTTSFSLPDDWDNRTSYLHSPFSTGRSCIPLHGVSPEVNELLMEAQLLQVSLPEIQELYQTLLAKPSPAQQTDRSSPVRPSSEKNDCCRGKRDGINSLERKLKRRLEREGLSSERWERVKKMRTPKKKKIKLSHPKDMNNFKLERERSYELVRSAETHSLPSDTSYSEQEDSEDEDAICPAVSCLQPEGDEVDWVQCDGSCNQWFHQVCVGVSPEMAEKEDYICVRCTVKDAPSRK
# Outline: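 KDM5BDeltaAP (200nM final) preincubated 10 min with compound, then 12.5uM H3K4Me3, 25uM a-ketoglutarate, ascorbate, Fe(II), NAD+ and FDH added; 50mM HEPES pH 7.5, 0.01% Tween-20. NADH fluorescence (340/450 nm) change over 30 min, room temperature.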
# [4] = Confirmatory screen NINDS Rhodamine qHTS for Zika virus inhibitors (AID 1347161);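 also: purified Zika NS2B-NS3 protease with linked NS2B cofactor domain and Rhodamine110 peptide substrate; series mostly up to about 110 µM; nearly all actives have a fitted effect of over 60% in size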
# Outline: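 Enzyme (25 nM, linked NS2B-NS3) was preincubated 15 min with compound in 10 mM Tris-HCl pH 8.0, 0.01% Tween 20. Rhodamine110 substrate (1.5 microM) was then added and fluorescence read at start and after 15 min.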
# [5] = Vero cells viability qHTS for Zika virus inhibitors (AID 1347167)
# Outline: (§1)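 Compounds were tested in concentration series on cells grown in DMEM containing 4% FBS. After 24 to 48 hours, cellular ATP was measured by luminescence with CellTiter Glo.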
# [6] = HepG2 cells viability qHTS for Zika virus inhibitors (AID 1347168)
# Outline: as §1
compound,measurement,setting,value
CN1[C@@H]2CC[C@H]1CC(OC(=O)C(CO)c1ccccc1)C2 (some centres not stated),Potency,[1],inactive
same,Potency,[2],inactive
COc1ccc(/C=C/C(=O)Nc2ccccc2C(=O)O)cc1OC,Potency,[1],inactive
same,Potency,[2],inactive
same,outcome,[3],inactive
Fc1ccc2[nH]c(CN3CCN(c4ccccn4)CC3)cc2c1,Potency,[1],inactive
same,Potency,[2],inactive
CC(=O)SCC(CC(=O)c1ccc(C)cc1)C(=O)O (configuration not stated),Potency,[1],inactive
same,Potency,[2],inactive
CS(=O)(=O)c1ccc(-n2nc(C(F)(F)F)cc2-c2ccc(F)cc2)cc1,Potency,[1],inactive
same,Potency,[2],inactive
CC1(C)S[C@@H]2[C@H](NC(=O)[C@H](NC(=O)N3CCN(S(C)(=O)=O)C3=O)c3ccccc3)C(=O)N2[C@H]1C(=O)O,Potency,[1],inactive
same,Potency,[2],inactive
CC(=O)O[C@H]1C[C@@]2(C)[C@@H](C[C@@H](O)[C@H]3[C@@]4(C)CC[C@@H](O)[C@@H](C)[C@@H]4CC[C@@]32C)/C1=C(\CCC=C(C)C)C(=O)O,Potency,[1],inactive
same,Potency,[2],inactive
O=[N+]([O-])c1ccc(CNc2nc(NCc3cccc(C(F)(F)F)c3)nc3nc[nH]c23)cc1,Potency,[1],inactive
same,Potency,[2],inactive
CN1[C@@H]2CC[C@H]1CC(OC(c1ccccc1)c1ccccc1)C2 (some centres not stated),Potency,[1],inactive
same,Potency,[2],inactive
Cc1onc(-c2c(F)cccc2Cl)c1C(=O)N[C@@H]1C(=O)N2[C@@H]1SC(C)(C)[C@@H]2C(=O)O,Potency,[1],inactive
same,Potency,[2],inactive
CC1(C)[C@@H](O)CC[C@]2(C)[C@H]3C(=O)C=C4[C@@H]5C[C@@](C)(C(=O)O)CC[C@]5(C)CC[C@@]4(C)[C@]3(C)CC[C@@H]12,Potency,[1],17.8 µM (active)
same,Potency,[2],14.1 µM (active)
CCN(CC)CCCCNc1ncc2cc(-c3c(Cl)cccc3Cl)c(NC(=O)NC(C)(C)C)nc2n1,Potency,[1],inactive
same,Potency,[2],inactive
COc1cc(/C=C/C(=O)N2CCN(CC(=O)N3CCCC3)CC2)cc(OC)c1OC,Potency,[1],inactive
same,Potency,[2],inactive
O=C(Nc1ccc2[nH]ncc2c1)C1CCC1,Potency,[1],inactive
same,Potency,[2],inactive
O=C(O)[C@H](CC(=O)N1C[C@H]2CCCC[C@H]2C1)Cc1ccccc1,Potency,[2],inactive
COC(=O)C1=C(C)NC(C)=C(C(=O)OC)C1c1cccc(NC(=O)NCCCN2CCC(c3cccc(OC)c3)CC2)c1,Potency,[1],inactive
same,Potency,[2],inactive
same,Potency,[4],inactive
same,outcome,[5],inactive
O=C(Nc1ccc2c(c1)CCN(Cc1ncn[nH]1)C2)c1ccccc1-c1ccc(C(F)(F)F)cc1,Potency,[1],inactive
same,Potency,[2],inactive
CCCCN(CC)c1nc(C)nc2c1c(C)cn2-c1c(C)cc(C)cc1C,Potency,[1],inactive
same,Potency,[2],inactive
same,outcome,[5],inactive
same,outcome,[6],inactive
COC(=O)[C@H]1[C@H]2C[C@@H]3c4[nH]c5cc(OC)ccc5c4CCN3C[C@H]2C[C@@H](OC(=O)/C=C/c2cc(OC)c(OC)c(OC)c2)[C@@H]1OC,Potency,[1],inactive
same,Potency,[2],inactive
CN(CCCOc1ccc(Cc2ccccc2)cc1)CCC(=O)O,Potency,[1],inactive
same,Potency,[2],inactive
O=c1cc(-c2ccccc2)oc2c(O)c(O)ccc12,Potency,[2],6.97 µM (active)
NS(=O)(=O)c1ccc(-n2nc(C(F)(F)F)cc2-c2ccc(Cl)cc2)cc1,Potency,[2],inactive
CC(C(=O)O)c1ccc2c(c1)[nH]c1ccc(Cl)cc12 (configuration not stated),Potency,[1],35.5 µM (active)
O=C(O)CC1CC(c2ccccc2)=NO1 (configuration not stated),Potency,[1],inactive
same,outcome,[3],inactive
CC(=O)c1ccc(OCC(=O)N2CCCCC2)cc1,Potency,[1],inactive
same,Potency,[2],inactive
CCNc1nc2c(ncn2[C@H]2C[C@H](O)[C@@H](CO)O2)c(=O)[nH]1,Potency,[1],inactive
same,Potency,[2],inactive
O=C(O)Cc1cccc(-c2cc(CCCCCCc3ccc(O[C@H]4O[C@H](CO)[C@@H](O)[C@H](O)[C@@H]4O)c(-c4cccc(CC(=O)O)c4)c3)ccc2O[C@H]2O[C@H](CO)[C@@H](O)[C@H](O)[C@@H]2O)c1,"activity change, negative = inhibition",[1],17.6% [at 1.28 µM]
same,"activity change, negative = inhibition",[2],11.1% [at 0.684 µM]
CC1(C)S[C@@H]2[C@H](NC(=O)[C@H](N)c3ccc(O)cc3)C(=O)N2[C@H]1C(=O)O,Potency,[1],inactive
same,Potency,[2],inactive
CCNC(=O)[C@H]1O[C@@H](n2cnc3c(N)nc(NCCc4ccc(CCC(=O)O)cc4)nc32)[C@H](O)[C@@H]1O,Potency,[1],inactive
same,Potency,[2],inactive
C/C(=N\O)c1ccc(OCC(=O)N2CCCCC2)cc1,Potency,[1],inactive
same,Potency,[2],inactive
Cc1ccc2c(n1)Oc1ccc(C(C)C(=O)OCC(=O)N(C)C)cc1C2 (configuration not stated),Potency,[1],inactive
same,Potency,[2],inactive
C[C@H](O)[C@H](O)[C@H]1CNc2nc(N)[nH]c(=O)c2N1,Potency,[1],inactive
same,Potency,[2],inactive
O=C1CC[C@@H](C(=O)N2CSC[C@H]2C(=O)O)N1 ([pGlu]-[Thz]-OH),Potency,[1],inactive
same,Potency,[2],inactive
